Test results from PubChem BioAssay (NCATS).
Records with an inconclusive call do not appear. A call without a number means that no potency is given here. Active and inactive are the calls of the source. The call rests on the fitted dose curve; in most records, active means well fitted cell-killing curve with a large enough effect; inconclusive means small, poorly fitted or top-dose-only effect; inactive means flat fitted curve, though single readings scatter.

Assay: qHTS of pediatric cancer cell lines to identify multiple opportunities for drug repurposing: Primary screen for TC32 cells (AID 1347089); further: nearly all actives have a fitted effect of over 60% in size
Conditions: TC32 Ewing sarcoma viability, CellTiter-Glo luminescence, 48 h; series mostly up to 45.8 µM
Description: Drug repurposing or repositioning has been offered as a strategy for drug development in oncology programs. This approach has special potential for childhood cancers and other rare or orphan diseases, where the expected return on new drug development has been a disincentive to pharmaceuticals.
In this project we exploit the poly-pharmacology of drugs to discover new indications via phenotypic screening of a panel of 19 well-characterized cell lines derived from solid tumors seen in children and adolescents. The goal is to identify approved drugs with previously unrecognized anticancer properties that has the potential to reveal new mechanisms and biological processes involved in carcinogenesis or drug resistance. We employed a titration-based paradigm (quantitative high-throughput screening or qHTS), where all compounds were tested at multiple concentrations for their effect on cell viability. Concentration-response curves (CRCs) were derived directly from the primary screen, and both potency and efficacy values were used to identify compounds with robust bioactivity profiles. We screened the NIH Chemical Genomics Center (NCGC) Pharmaceutical Collection (NPC) and Mechanism Interrogation Plate (MIPE) small molecule collections of approved and investigational compounds against these cell lines; and measured metabolically active cells after 48 hours of compound treatment as a proxy for cell viability.
Assay Submitter: Nathalia J. Martinez, National Center for Advancing Translational Sciences, National Institutes of Health, Rockville, MD, USA; email: natalia.martinez@nih.gov
[1] Shen, M et al. Quantitative high-throughput phenotypic screening of pediatric cancer cell lines identifies multiple opportunities for drug repurposing. Oncotarget 2017 Dec 19;9(4):4758-4772. PMID 29435139.
The cells were obtained from University of North Carolina (UNC), Pediatric Preclinical Testing Program (PPT), and Coriell Institute (CI).
qHTS cell viability assay:
Cells were assayed in growth media at a density of 500-1,000 cells/well. Five microliters of cells were dispensed into 1,536-well, white, solid-bottom, TC-treated plates (Greiner Bio One) using a multidrop dispenser and incubated at 37 degrees C, 5% CO2, under a humidified atmosphere for 5 hours. Twenty-three nanoliters of compounds and controls (neutral control DMSO or positive control bortezomib at final concentration of 2.3 uM) were subsequently transferred by Kalypsys pintool. For primary screens, the MIPE collection was tested at 11-point dilutions (final concentrations range from 0.78 nM to 46 µM) and the NPC collection at 8-point dilutions (final concentrations range from 0.59 nM to 46 µM). Compounds tested in follow-up screens were assayed at 11-point dilutions. Cells were incubated for 48 hours, followed by addition of 3 uL of CellTiter-Glo (Promega). After a 15min incubation at room temperature, samples were analyzed for luminescence intensity using a ViewLux High-throughput CCD imager equipped with clear filters.

Row | SMILES | Potency
1 | CN1CCN(C2=Nc3ccccc3Oc3ccc(Cl)cc32)CC1 | inactive
2 | CCCC(C(=O)OCCN(CC)CC)(c1ccccc1)c1ccccc1 | inactive
3 | c1ccc2c(c1)CCCC2C1=NCCN1 (stereo not given) | inactive
4 | COc1ccc(CN(CCN(C)C)c2ccccn2)cc1 | inactive
5 | CC1=NS(=O)(=O)c2cc(Cl)ccc2N1 | inactive
6 | CCN(Cc1ccncc1)C(=O)C(CO)c1ccccc1 (stereo not given) | inactive
7 | CC(=O)Nc1nnc(S(N)(=O)=O)s1 | inactive
8 | CO[C@@]1(NC(=O)CSCC#N)C(=O)N2C(C(=O)O)=C(CSc3nnnn3C)CS[C@@H]21 | inactive
9 | O=C1CC2(CCCC2)CC(=O)N1CCCCN1CCN(c2ncccn2)CC1 | inactive
10 | CCn1nc(C(=O)O)c(=O)c2cc3c(cc21)OCO3 | inactive
11 | CCN(CC)CCNC(=O)c1ccc(NC(C)=O)cc1 | inactive
12 | Nc1c2c(nc3ccccc13)CCCC2O (stereo not given) | inactive
13 | COc1cc(C(=O)OCCCN2CCCN(CCCOC(=O)c3cc(OC)c(OC)c(OC)c3)CC2)cc(OC)c1OC | inactive
14 | COc1ccc2c(c1OC)C(=O)O[C@@H]2[C@H]1c2c(cc3c(c2OC)OCO3)CCN1C | inactive
15 | CN(C)CCCN1c2ccccc2Sc2ccccc21 | inactive
16 | CC1=C(C)C(=O)C(CCCCC#CCCCC#CCO)=C(C)C1=O | inactive
17 | CCn1ccnc1CC1COc2ccccc2O1 (stereo not given) | inactive
18 | Cc1scc2c1N(C(=O)CN1CCN(C)CC1)c1ccccc1NC2=O | inactive
19 | Cc1nc2c([nH]1)c(=O)n(C)c(=O)n2Cc1ccco1 | inactive
20 | C[N+](C)(C)CCCCCCCCCC[N+](C)(C)C | inactive

Row | SMILES | Potency
21 | O=C(O)CP(=O)(O)O | inactive
22 | C[N+](C)(C)CCOC(=O)CCC(=O)OCC[N+](C)(C)C | inactive
23 | CCCCOCCOCCOCc1cc2c(cc1CCC)OCO2 | inactive
24 | CC(C)(Oc1ccc(CCNC(=O)c2ccc(Cl)cc2)cc1)C(=O)O | inactive
25 | CC[N+](C)(C)c1cccc(O)c1 | inactive
26 | Fc1ccc(C(c2ccc(F)cc2)N2CCN(C/C=C/c3ccccc3)CC2)cc1 | inactive
27 | C[C@]12CCC(=O)C=C1CC[C@@H]1[C@@H]2CC[C@@]2(C)[C@H]1CC[C@]2(O)C(=O)CO | inactive
28 | OC(CCN1CCCCC1)(c1ccccc1)C1CCCCC1 (stereo not given) | inactive
29 | CN(C)CC[C@@H](c1ccc(Br)cc1)c1ccccn1 | inactive
30 | c1cnc(N2CCN(Cc3ccc4c(c3)OCO4)CC2)nc1 | inactive
31 | COc1ccc(CCN(C)CCCC(C#N)(c2cc(OC)c(OC)c(OC)c2)C(C)C)cc1OC (stereo not given) | inactive
32 | COC(=O)C1=C(C)NC(C)=C(C(=O)OCCN(C)Cc2ccccc2)C1c1cccc([N+](=O)[O-])c1 (stereo not given) | inactive
33 | COCCCC/C(=N\OCCN)c1ccc(C(F)(F)F)cc1 | inactive
34 | CCC(=O)c1ccc2c(c1)N(CCCN(C)C)c1ccccc1S2 | inactive
35 | N[C@@H](COP(=O)(O)O)C(=O)O | inactive
36 | OCCN1CCN(CCCN2c3ccccc3C=Cc3ccccc32)CC1 | inactive
37 | CC(C)(C)NCC(O)c1cc(O)cc(O)c1 (stereo not given) | inactive
38 | C[C@]12CCC(=O)C=C1CC[C@@H]1[C@@H]2C(=O)C[C@@]2(C)[C@H]1CC[C@]2(O)C(=O)CO | inactive
39 | COC(=O)[C@H]1[C@H]2C[C@@H]3c4[nH]c5cc(OC)ccc5c4CCN3C[C@H]2C[C@@H](OC(=O)c2cc(OC)c(OC)c(OC)c2)[C@@H]1OC | inactive
40 | O=C(O)CCCCCCCC(=O)O | inactive
